{"source": "PubChem BioAssay AID1611", "about": "(NINDS Approved Drug Screening Program, 2009)"}
{"assay": "inducers of human heat shock response, cell-based, HSE luciferase (AID 1611)", "settings": "human cells, HSE-luciferase heat shock reporter; stronger effect = higher value"}
{"smiles": "NCC(O)c1ccc(O)cc1", "note": "(centres undefined)", "fold change": 1.61}
{"smiles": "C[C@H]1O[C@@H](O[C@H]2[C@@H](O)C[C@H](O[C@H]3[C@@H](O)C[C@H](O[C@H]4CC[C@]5(C)C6CC[C@]7(C)[C@@H](C8=CC(=O)OC8)CC[C@]7(O)C6CC[C@@H]5C4)O[C@@H]3C)O[C@@H]2C)C[C@H](O)[C@@H]1O", "note": "(some centres undefined)", "fold change": 78}
{"smiles": "CN(C)[C@@H]1C(=O)C(C(N)=O)=C(O)[C@@]2(O)C(=O)C3=C(O)c4c(O)cccc4[C@@](C)(O)[C@H]3[C@H](O)[C@@H]12", "fold change": 1.27}
{"smiles": "COc1cc([C@@H]2c3cc4c(cc3[C@H](O)[C@H]3COC(=O)[C@H]23)OCO4)cc(OC)c1OC", "fold change": 0.57}
{"smiles": "C[C@@H]1C[C@@H]([C@H](O)CC2CC(=O)NC(=O)C2)C(=O)[C@@H](C)C1", "fold change": 0.84}
{"smiles": "CCCCC[C@H]1C(=O)O[C@H](C)[C@H](NC(=O)c2cccc(NC=O)c2O)C(=O)O[C@@H](C)[C@@H]1OC(=O)CC(C)C", "fold change": 0.64}
{"smiles": "NC(=O)CN1CCCC1=O", "fold change": 0.86}
{"smiles": "CC[C@@H]1/C=C/C=C/C[C@H](C)[C@@H](O)[C@](C)(O)C(=O)[C@H](C)[C@@H](O)[C@H](C)C(=O)[C@H](C)[C@@H](O)[C@H](C)/C=C/C(=O)O[C@H]2[C@@H](C)[C@@H](CC1)O[C@@]1(CC[C@@H](C)[C@@H](C[C@H](C)O)O1)[C@@H]2C", "fold change": 1.06}
{"smiles": "N#C/C(=C\\c1ccc(O)cc1)C(=O)O", "fold change": 1.34}
{"smiles": "CC(=O)Nc1cc([As](=O)(O)O)ccc1O", "fold change": 0.73}
{"smiles": "Clc1ccc(CSC(Cn2ccnc2)c2ccc(Cl)cc2Cl)cc1", "note": "(centres undefined)", "fold change": 0.83}
{"smiles": "C#CC1(O)CCC2C3CCC4=CC(=O)CCC4(C)C3CCC21C", "note": "(centres undefined)", "fold change": 0.91}
{"smiles": "CC(=O)C1=C(O)C2C3c4c[nH]c5cccc(c45)CC3C(C)(C)N2C1=O", "note": "(centres undefined)", "fold change": 1.11}
{"smiles": "C[C@@H]([C@H](O)c1ccccc1)N(C)C", "fold change": 1.08}
{"smiles": "CCCCCCCCCCCCCCCC[N+](C)(C)C", "fold change": 0.93}
{"smiles": "CC(=O)OCC1=C(C(=O)O)N2C(=O)[C@@H](NC(=O)CCCC(N)C(=O)O)C2SC1", "note": "(some centres undefined)", "fold change": 0.85}
{"smiles": "CC(=O)OC1CN2CCC1CC2", "note": "(centres undefined)", "fold change": 0.77}
{"smiles": "[N-]=[N+]=CC(=O)OCC(N)C(=O)O", "note": "(centres undefined)", "fold change": 1.29}
{"smiles": "N#CC(O[C@@H]1O[C@H](CO[C@@H]2O[C@H](CO)[C@@H](O)[C@H](O)[C@H]2O)[C@@H](O)[C@H](O)[C@H]1O)c1ccccc1", "note": "(some centres undefined)", "fold change": 0.7}
{"smiles": "C[C@H](N)[C@H](O)c1ccc(O)c(O)c1", "fold change": 1.53}
{"smiles": "CCN1C[C@@]2(COC)C3[C@@H](OC)[C@H]4[C@@H]1[C@]3(C(OC)C[C@H]2O)C1C[C@@]2(O)[C@H](OC(=O)c3ccccc3)C1[C@]4(OC(C)=O)[C@@H](O)[C@@H]2OC", "note": "(some centres undefined)", "fold change": 0.98}
{"smiles": "C=C[C@H]1CN2CC[C@H]1C[C@@H]2[C@H](O)c1ccnc2ccccc12", "fold change": 1.18}
{"smiles": "CC(=O)[O][Hg][c]1ccccc1", "fold change": 1.14}
{"smiles": "Cc1cc2c(C(C)C)c(O)c(O)c(C=O)c2c(O)c1-c1c(C)cc2c(C(C)C)c(O)c(O)c(C=O)c2c1O", "fold change": 0.95}
{"smiles": "O=c1[nH]oc2c1CCNC2", "fold change": 1.02}
{"smiles": "CNC(C)(C)Cc1ccccc1", "fold change": 1.1}
{"smiles": "CC(CCc1ccccc1)NC(C)C(O)c1ccc(O)cc1", "note": "(centres undefined)", "fold change": 1.23}
{"smiles": "CNC(C)C(O)c1ccccc1", "note": "(centres undefined)", "fold change": 0.96}
{"smiles": "Clc1ccc(COC(Cn2ccnc2)c2ccc(Cl)cc2Cl)c(Cl)c1", "note": "(centres undefined)", "fold change": 0.8}
{"smiles": "COc1ccc2c(c1OC)C(=O)O[C@H]2[C@H]1c2cc3c(cc2CCN1C)OCO3", "fold change": 0.8}
{"smiles": "O=P1(N(CCCl)CCCl)NCCCO1", "note": "(centres undefined)", "fold change": 0.79}
{"smiles": "CC1[C@H](C)OC(=O)CC(O)CC(O)CC(O)CCC(O)C(O)C[C@]2(O)CC(O)C(C(=O)O)C(CC(OC3O[C@H](C)[C@@H](O)[C@H](N)[C@@H]3O)/C=C/C=C/C=C/C=C/CC/C=C/C=C/[C@H](C)[C@H]1O)O2", "note": "(some centres undefined)", "fold change": 1.2}
{"smiles": "CCC1(CC)C(=O)C=CNC1=O", "fold change": 1.24}
{"smiles": "CNC1(c2ccccc2Cl)CCCCC1=O", "note": "(centres undefined)", "fold change": 1.39}
{"smiles": "CN(C)[C@@H]1C(=O)C(C(N)=O)=C(O)[C@@]2(O)C(=O)C3=C(O)c4c(O)ccc(Cl)c4[C@@](C)(O)[C@H]3C[C@@H]12", "fold change": 0.9}
{"smiles": "Clc1ccc(COC(Cn2ccnc2)c2ccc(Cl)cc2Cl)cc1", "note": "(centres undefined)", "fold change": 1.04}
{"smiles": "O=[N+]([O-])c1cc(O)c(O)c([N+](=O)[O-])c1", "fold change": 0.87}
{"smiles": "NCC(CC(=O)O)c1ccc(Cl)cc1", "note": "(centres undefined)", "fold change": 1.37}
{"smiles": "C=CCN1CC[C@]23c4c5ccc(O)c4OC2C(=O)CC[C@@]3(O)[C@H]1C5", "note": "(some centres undefined)", "fold change": 1.1}
